The record followed here is ChEMBL document CHEMBL3988442, “University of Dundee, Small-Polar-MMV Screening Library” (2021).

Test [1] concerns the target T1, Aspartate--tRNA(Asp/Asn) ligase (Mycobacterium tuberculosis (strain ATCC 25618 / H37Rv)) (UniProt P9WFW3). Note: in the data most compounds retested in dose-response had high values.
T1 sequence (whole entry): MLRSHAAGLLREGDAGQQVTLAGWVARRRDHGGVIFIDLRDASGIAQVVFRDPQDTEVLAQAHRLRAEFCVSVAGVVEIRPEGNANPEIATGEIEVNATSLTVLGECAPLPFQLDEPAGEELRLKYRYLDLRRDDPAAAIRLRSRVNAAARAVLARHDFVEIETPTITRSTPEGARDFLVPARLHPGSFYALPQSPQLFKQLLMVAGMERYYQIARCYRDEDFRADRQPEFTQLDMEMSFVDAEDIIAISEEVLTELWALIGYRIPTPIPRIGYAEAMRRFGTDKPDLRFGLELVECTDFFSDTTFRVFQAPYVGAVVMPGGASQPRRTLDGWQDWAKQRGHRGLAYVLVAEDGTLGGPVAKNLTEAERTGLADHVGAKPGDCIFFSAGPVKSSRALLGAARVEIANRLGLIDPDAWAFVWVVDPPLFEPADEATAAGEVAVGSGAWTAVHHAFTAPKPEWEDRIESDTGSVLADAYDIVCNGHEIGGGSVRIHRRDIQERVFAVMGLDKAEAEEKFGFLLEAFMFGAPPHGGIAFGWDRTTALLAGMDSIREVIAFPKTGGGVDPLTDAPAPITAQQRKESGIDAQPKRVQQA
The test is described as follows: Assay for Asp RNA synthetase-1 from Mycobacterium tuberculosis. In kind it is functional. To be noted: 30 µM. More on the design: scale not given: direction of the effect not stated beside the values.

The target in test [2] is Shiga toxin 2 (Escherichia coli O157:H7) (UniProt P09385+P09386). The test is described as follows: E. coli 0.157:H7 Shiga Toxin SOP - stx2 screening assay. The format is functional. Further details: scale not given: direction of the effect not stated beside the values. To be noted: 30 µM.

For `Cc1nn(C)c(N2CCOCC2)c1CNCc1nccs1`, the results for the Percent Effect in test [1] and in test [2] were -2.7% and 28.1%, respectively.
For the compound `Cc1nn(C)c(C)c1C1COCCN1C(=O)Cc1cccc(F)c1` (configuration not stated), the Percent Effect in test [1] was 1.67%; in test [2], -31%.
In the case of `Cn1ccnc1CN1CCC2(COCCN(Cc3ccsc3)C2)C1` (configuration not stated), the figures for the Percent Effect in test [1] and in test [2] were -5.11% and -19.8%, respectively.
Consider `CN(CC(F)(F)F)C(=O)C1CSCN1C(=O)OC(C)(C)C` (configuration not stated), for which the Percent Effect in test [1] is 2.82%; in test [2] it was -9.84%.
In the case of `OCCC1CN(C2CCC2)CCN1C1CCCC1` (configuration not stated), the Percent Effect in test [1] is -1.5%; in test [2] it was 7.89%.
The matching figures for `Cc1cnn(CCC(=O)N2CCC(Nc3cccnn3)CC2)c1`: 1.38% and 16.1%.
For the compound `O=C(Cc1ccc(F)cc1)N1CCn2cc(Cn3cccn3)nc2C1`, the results for the Percent Effect in test [1] and in test [2] were 5% and 5.65%, respectively.
`CCC(=O)N1CCCC1c1nccnc1Nc1ncccn1` (configuration not stated): the values for the Percent Effect in test [1] and in test [2] were 1.12% and 2.75%, respectively.
Turning to `Cc1nc(CN2CCOC(CNc3cccnn3)C2)oc1C` (configuration not stated), the Percent Effect in test [1] was -4%; in test [2] it was 0.662%.
Turning to `CC(=O)c1cccc(OCCCC(=O)N(C)Cc2cccc(O)c2)c1`, the figures for the Percent Effect in test [1] and in test [2] were -2.31% and -20.2%, respectively.
Turning to `COc1ccc2c(O)c(NC(=O)NCC3CC3)cnc2c1`, the Percent Effect in test [1] was 1.09%; in test [2], -13.7%.
The like results for `Cc1ccc(N2CCCC3(COCCN(c4nccs4)C3)C2)nn1` (configuration not stated) were, in that order, -0.638% and -17.6%.
As to `CC(=O)NCCNC(=O)c1sc(-c2ccc(C)cc2C)nc1C`, the Percent Effect came out at 3% in test [1] and 2.48% in test [2].
For the compound `CC[C@@]1(O)CCN(C(=O)c2ccc(-c3cccc(F)c3)cc2)C[C@H]1O`, the Percent Effect was determined as 3.54% in test [1] and 5.77% in test [2].
`CC(C)N1CCC(Cc2cc(-c3cccc(C(=O)O)c3)ncn2)C1` (configuration not stated): the results for the Percent Effect in test [1] and in test [2] were -2.43% and 2.16%, respectively.
`Cc1nn(-c2ccccc2)nc1C(=O)N1CCCC1c1cnn(C)c1` (configuration not stated): the Percent Effect in test [1] stood at 2.1%; in test [2], 18.4%.
The matching figures for `CN(C(=O)Cc1c[nH]c2ccccc12)C1CCN(c2ccccn2)CC1`: -1.54% and 5.44%.
Take `Cn1c(C2CC2)nc2c1CCN(CCOc1ccc(C#N)cc1)C2`: the results for the Percent Effect in test [1] and in test [2] were 3.25% and -7.77%, respectively.
Consider `Cc1nnc(NCC2(c3ccccc3)CC2)c(C#N)c1C`, for which the values for the Percent Effect in test [1] and in test [2] were 1.73% and 15.4%, respectively.
The like results for `Cn1cccc1C(=O)N1CCc2ncnc(N3CCCC3)c2CC1` were, in that order, -0.927% and -8.7%.
Consider `Cc1ccc([C@@H]2CN(C(=O)c3csc(C)n3)C[C@H]2NC(=O)C2CC2)cc1`, for which the Percent Effect was -3.36% in test [1] and 15.2% in test [2].
As to `Cc1nc(C2CCCN(C(=O)CCCn3ccnc3C)C2)no1` (configuration not stated), the Percent Effect in test [1] was -1%; in test [2], 14.1%.
The matching figures for `NC(=O)c1ccc(CN2CCCC(N3CCCC3)C2)cc1` (configuration not stated): -1.17% and -4.76%.
Consider `N#Cc1cc(NC(=O)C2CC=CC2)ccc1N1CCC(O)CC1`, for which the values for the Percent Effect in test [1] and in test [2] were -1.55% and -9.47%, respectively.
With `O[C@H]1CCN(Cc2ccoc2)[C@H]1Cc1cccnc1`, the Percent Effect was 6.58% in test [1] and -6% in test [2].
Consider `Fc1cccc(-c2nc(CN3CCOC(Cn4cncn4)C3)co2)c1` (configuration not stated), for which the Percent Effect in test [1] is -4%; in test [2], 1.8%.
In the case of `CC(C)N(C)CCCNC(=O)c1cnc(-c2ccccc2)nc1`, the Percent Effect was 3.09% in test [1] and -37.7% in test [2].
Consider `CCn1c(CN(C)C)nnc1C1CCN(c2ccnc(C)c2)CC1`, for which the results for the Percent Effect in test [1] and in test [2] were 4.18% and -16.1%, respectively.
As for `O=C(N1CCCC1)N1CCN(CC2CC2)c2ncccc2C1`, the Percent Effect in test [1] was 3.25%; in test [2], -4.59%.
With `CCc1noc(C2CCCCN2C(=O)c2ccn(C3CCCC3)n2)n1` (configuration not stated), the values for the Percent Effect in test [1] and in test [2] were -5.11% and -5.88%, respectively.
The matching figures for `COc1ccc(OC)c(C(C)Nc2nc3c(C)nn(C)c3c(=O)n2C)c1` (configuration not stated): 4.76% and -69.5%.
In the case of `O=C(Cc1ccc(-n2cccn2)cc1)N1CCCC(n2cccn2)C1` (configuration not stated), the values for the Percent Effect in test [1] and in test [2] were -2.94% and -22.3%, respectively.
With `CN(Cc1cccc(F)c1)C1CCN(CCc2ccccn2)CC1`, the Percent Effect in test [1] was -3.32%; in test [2], -8.85%.
Consider `Cn1c(Cn2cccn2)nnc1C1CCN(Cc2cccnc2N)CC1`, for which the results for the Percent Effect in test [1] and in test [2] were -5.74% and -18.3%, respectively.
The matching figures for `CCc1cnc(CN(C(C)=O)C2CCN(CCc3cccs3)C2)o1` (configuration not stated): -1.49% and 21.4%.
The like results for `O=C(NCC1CCCO1)c1c(-n2cnnn2)sc2c1CCC2` (configuration not stated) were, in that order, 1.11% and 2.95%.
Consider `O=C(CCNC(=O)C1CCCC1)NCc1ccccc1Cn1cncn1`, for which the Percent Effect in test [1] is 2.64%; in test [2], 29.7%.
The matching figures for `CCN(c1ccc(C(=O)NCCCN2CCOCC2)cc1)S(=O)(=O)CC`: 4.46% and -48.2%.
With `COCc1nc(C(=O)N2CCCC2c2ccccc2C)cs1` (configuration not stated), the Percent Effect in test [1] was -0.975%; in test [2] it was -12.9%.
As to `N#Cc1c(C2CC2)cc(-c2ccc(O)cc2)nc1N`, the Percent Effect was -1.42% in test [1] and 15.9% in test [2].
With `CCc1nc(CN(C)C2CCN(CCc3ccccn3)C2)no1` (configuration not stated), the values for the Percent Effect in test [1] and in test [2] were 8.1% and -35.9%, respectively.
Take `Cc1cc(N2CCN(CCO)CC2)nc(-c2ccncc2)n1`: the Percent Effect in test [1] is 1.26%; in test [2], -27.4%.
Turning to `O=C(NCCc1cccs1)[C@H]1CO[C@H]2CCNC[C@H]2C1`, the figures for the Percent Effect in test [1] and in test [2] were 2.09% and 2.12%, respectively.
For `O=C(c1ccoc1)N1CCC2(CC1)C(=O)Nc1ccccc12`, the Percent Effect in test [1] was -1.51%; in test [2] it was -2.64%.
For `O=C([C@@H]1CC[C@@H]2[C@@H](CCN2Cc2ccoc2)O1)N1CCCC1`, the results for the Percent Effect in test [1] and in test [2] were 0.466% and 1.2%, respectively.
Regarding `Cc1cnn(C2CN(Cc3nc(-c4ccco4)no3)C2)c1`, the Percent Effect in test [1] is -7.28%; in test [2], 10.9%.
As to `O=C(CCc1nc2cccnc2[nH]1)NCc1cccnc1`, the Percent Effect is -0.232% in test [1] and -44% in test [2].
The like results for `CC1CCN(C(=O)c2ccn(COc3ccc(F)cc3)n2)CC1` were, in that order, 9.51% and -44.1%.
Consider `CCCc1cc(C(=O)N(C)Cc2cnc3ccccc3n2)n(C)n1`, for which the Percent Effect is 8.2% in test [1] and -6.99% in test [2].
Regarding `CCc1nc(CN2CCN(C(=O)c3cnccn3)CC2)cs1`, the Percent Effect in test [1] was -2.04%; in test [2] it was -21.2%.
Take `CNc1cc(CCNC(=O)c2cccnc2)nc(-c2ccncc2)n1`: the Percent Effect in test [1] was -1.03%; in test [2], 2.08%.
